Assay outcomes from PubChem BioAssay.
Only some compounds are listed: those with a hit (about 4.2% of all), similar ones and a draw of the others.
DAX1 StAR inh – inhibitors of DAX1 repression of SF-1 activated StAR promoter; HEK293T StAR-luciferase reporter, SF-1/DAX-1 repression relief; inhibition, % at 6.8 µM; 1.1% of 370,000 active;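 active = inhibition above the mean over all tested compounds plus 3 SD, cut at about 3.6% in these data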;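 also: 0% = DAX-1 cells with DMSO and 100% = cells lacking DAX-1 with DMSO; higher inhibition means more luminescence from relief of DAX-1 repression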
hgDAF12 agonist – activates the H. glycines DAF-12 receptor ligand-binding domain; HEK293 GAL4-hgDAF12 UAS-luciferase reporter, agonist luminescence; normalized to butyrate control; activation, % at 6.8 µM; 1.8% of 370,000 active; AID 687014;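 active = activation above a cutoff set at the mean of all screened compounds plus 3 SD, cut at about 10% in these data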;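 also: 0% = DMSO wells and 100% = sodium butyrate wells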
hcDAF-12 act – activates DAF-12 receptor from parasite H. contortus; HEK293 hcDAF-12 lit1-tk-luc reporter, luminescence; 0% DMSO, 100% Δ7-dafachronic acid; activation, % at 6.8 µM; 1.4% of 370,000 active;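 active = activation above the mean of all tested compounds plus 3 SD, cut at about 5.5% in these data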;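 also: 100% = response to 3 µM Δ7-dafachronic acid high control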
SMARCA2 act – activators of SMARCA2 function. AID 652017. MG213 cells, MMTV-luciferase reporter, dexamethasone, overnight. activation, % at 9.1 µM. 1% of 370,000 active; in the data active = activation above about 7.8%;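 also: 0% = vehicle wells and 100% = reference activator wells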
ssDAF-12 act – activators of S. stercoralis DAF-12 nuclear receptor; HEK293 ssDAF-12/GRIP1 lit1-tk-luc reporter, luminescence; % of 3 µM dafachronic acid response; activation, % at 6.8 µM; 1% of 370,000 active; AID 652126;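 active = activation above the mean over all tested compounds plus 3 SD, cut at about 0.9% in these data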;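 also: 0% = DMSO-only wells and 100% = 3 µM delta7-dafachronic acid wells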
LXR ag – counter-screen for hcDAF-12 agonists: agonists of human LXR-beta; shares compounds with hcDAF-12 act; HEK293 Gal4-LXR tk-luc reporter, luminescence, 24 h; normalized: DMSO 0%, positive control 100%; activation, % at 6.8 µM; 3,400 tested, under 10 active;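 active = mean percent activation of the reporter above a cutoff set as the average over tested compounds plus their standard deviation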
Target sequence (P55055 whole entry, looked up, the tested form may be a part): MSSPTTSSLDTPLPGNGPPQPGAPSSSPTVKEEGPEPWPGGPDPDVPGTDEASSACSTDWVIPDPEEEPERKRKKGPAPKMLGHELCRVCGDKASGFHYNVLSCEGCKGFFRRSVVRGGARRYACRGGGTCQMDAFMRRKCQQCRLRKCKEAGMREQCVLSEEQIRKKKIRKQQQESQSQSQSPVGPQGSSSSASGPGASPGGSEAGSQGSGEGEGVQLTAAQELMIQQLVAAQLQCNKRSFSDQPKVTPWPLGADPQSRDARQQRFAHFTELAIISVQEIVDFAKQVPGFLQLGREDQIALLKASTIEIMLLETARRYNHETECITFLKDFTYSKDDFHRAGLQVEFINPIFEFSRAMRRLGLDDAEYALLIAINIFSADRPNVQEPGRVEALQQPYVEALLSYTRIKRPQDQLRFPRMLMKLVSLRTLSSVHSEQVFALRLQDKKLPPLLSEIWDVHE
hcDAF12 conf – hcDAF-12 agonism, confirmation assay | 61% of 3,400 active | activation, % at 6.8 µM | HEK293 hcDAF-12 lit1-tk-luc reporter, luminescence; % of Δ7-dafachronic acid response | AID 743032 | shares compounds with hcDAF-12 act;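 active = mean activation across triplicate tests above the threshold derived from the earlier primary screen, cut at about 5.5% in these data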;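 also: 0% = DMSO only wells and 100% = 3 µM Δ7-dafachronic acid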
* = called active by the depositor.

Screening CCOC(=O)c1c(C)oc2c1c1c(c3ccccc32)OCN(Cc2ccccn2)C1 returned DAX1 StAR inh 2.0, hgDAF12 agonist 6.3, hcDAF-12 act 6.8*, SMARCA2 act 4.8, ssDAF-12 act 1.2*, LXR ag 0.7 and hcDAF12 conf 8.5*.
For CCOC(=O)c1sc2nc(-c3ccccc3)ccc2c1N the results were DAX1 StAR inh 4.3*, hgDAF12 agonist 24.1*, hcDAF-12 act 9.0*, SMARCA2 act 1.0, ssDAF-12 act 0.4, LXR ag 2.0 and hcDAF12 conf 10.8*.
For O=C(N/N=C/c1c[nH]c2ccccc12)c1ccn[nH]1 the results were DAX1 StAR inh 0.8, hgDAF12 agonist 11.8*, hcDAF-12 act 9.9*, SMARCA2 act 7.4, ssDAF-12 act 0.2, LXR ag -0.2 and hcDAF12 conf 2.5.
Screening O=C(C1=NN[C@@H]2C(=O)N(c3cccc(F)c3)C(=O)[C@H]12)c1ccc2ccccc2n1 returned DAX1 StAR inh 1.8, hgDAF12 agonist 2.8, hcDAF-12 act 9.0*, SMARCA2 act -1.8, ssDAF-12 act 0.7, LXR ag -0.2 and hcDAF12 conf 2.6.
Cc1ccc(-n2c(Cc3cccs3)nnc2SCc2ccc(Br)cc2)cc1 was read as DAX1 StAR inh -0.2, hgDAF12 agonist -2.4, hcDAF-12 act -3.5, SMARCA2 act -5.9 and ssDAF-12 act -1.2.
Screening O=C1CCCN1C1CCN(Cc2ccccc2)S(=O)(=O)N1 (stereo unspecified) returned DAX1 StAR inh 0.8, hgDAF12 agonist 2.2, hcDAF-12 act -0.2, SMARCA2 act -4.1 and ssDAF-12 act -0.9.
`Cc1ccc(-c2nc(-c3ccccc3)no2)cc1` gave DAX1 StAR inh 3.9*, hgDAF12 agonist 12.7*, hcDAF-12 act 6.8*, SMARCA2 act 7.8*, ssDAF-12 act 0.2, LXR ag 1.4 and hcDAF12 conf 8.5*.
For Cc1ccc(Nc2nc3ccccc3nc2-n2nc(C)cc2C)cc1 the results were DAX1 StAR inh -0.3, hgDAF12 agonist 6.2, hcDAF-12 act 8.8*, SMARCA2 act 0.2, ssDAF-12 act -0.1, LXR ag 0.0 and hcDAF12 conf 1.9.
O[C@H](COc1ccc(C(F)(F)F)cc1)CN1CCC(C(O)(c2ccccc2)c2ccccc2)CC1 was read as DAX1 StAR inh 1.8, hgDAF12 agonist -2.2, hcDAF-12 act -0.6, SMARCA2 act -4.8 and ssDAF-12 act -1.4.
CCOC(=O)[C@@]12CN(C(=O)OC(C)(C)C)CC=C1N(Cc1ccc(OC)cc1)C(=O)[C@H]2CC(=O)N1CCC(c2ccccc2)CC1 was read as DAX1 StAR inh -1.4, hgDAF12 agonist -5.1, hcDAF-12 act -2.6, SMARCA2 act -3.6 and ssDAF-12 act -1.7.
C[C@H]1[C@H](NC(=O)c2ccc(Cl)c(C(F)(F)F)c2)CC[C@@]23CCCN2C(=O)CCC[C@@H]13 was read as hgDAF12 agonist -1.4, hcDAF-12 act -0.8 and ssDAF-12 act -1.8.
For COc1ccc(NC(=O)Nc2ccccc2C(=O)N2CCCC2)cc1OC the results were DAX1 StAR inh 1.1, hgDAF12 agonist -1.7, hcDAF-12 act -0.6, SMARCA2 act -5.3 and ssDAF-12 act -1.0.
`CCN(CC)C(=O)Oc1ccc2c(=O)c(-c3ccc(OC)cc3)c(C)oc2c1` gave DAX1 StAR inh -1.1, hgDAF12 agonist 5.5, hcDAF-12 act -1.1, SMARCA2 act -0.3 and ssDAF-12 act -2.3.
O=S(=O)(c1ccc(F)cc1)n1c(CN2CCOCC2)nc2ccccc21 was read as DAX1 StAR inh -0.1, hgDAF12 agonist -2.8, hcDAF-12 act 0.2, SMARCA2 act -2.0 and ssDAF-12 act -1.3.
Screening Cn1c(-c2ccc3ccccc3n2)[n+](C)c2ccccc21 returned DAX1 StAR inh 0.1, hgDAF12 agonist 2.5, hcDAF-12 act 10.1*, SMARCA2 act -3.0, ssDAF-12 act -1.2, LXR ag 0.1 and hcDAF12 conf 2.4.
For CCOC(=O)c1c(C)oc2c1c(CN1CCN(C(=O)OCC)CC1)c(O)c1ccccc12 the results were DAX1 StAR inh 1.9, hgDAF12 agonist 13.0*, hcDAF-12 act 8.6*, SMARCA2 act 3.1, ssDAF-12 act 0.7, LXR ag 0.4 and hcDAF12 conf 5.1.
For COc1ccccc1C(=O)Nc1ccc(Br)cc1C the results were DAX1 StAR inh -0.4, hgDAF12 agonist 11.1*, hcDAF-12 act 7.0*, SMARCA2 act 3.8, ssDAF-12 act 0.9, LXR ag 0.3 and hcDAF12 conf 9.6*.
Screening CCCCc1c(Cc2ccccc2)ncn1CCc1ccccc1OC returned DAX1 StAR inh -1.5, hgDAF12 agonist -0.6, hcDAF-12 act -2.3, SMARCA2 act -8.3 and ssDAF-12 act -1.3.
`c1cncc(-c2noc(-c3cccc4ccccc34)n2)c1` gave DAX1 StAR inh 0.1, hgDAF12 agonist 8.9, hcDAF-12 act 7.0*, SMARCA2 act 0.1, ssDAF-12 act 1.2*, LXR ag 1.1 and hcDAF12 conf 15.6*.
For Cc1ccc(S(=O)(=O)NCc2csc(C)n2)cc1 the results were DAX1 StAR inh 0.0, hgDAF12 agonist 1.6, hcDAF-12 act -0.3, SMARCA2 act -1.1 and ssDAF-12 act -0.5.
`Fc1ccccc1-c1nc(-c2ccccc2)no1` gave DAX1 StAR inh 3.5, hgDAF12 agonist 9.8, hcDAF-12 act 10.0*, SMARCA2 act 4.6, ssDAF-12 act 1.9*, LXR ag 2.2 and hcDAF12 conf 17.6*.
`CCCS(=O)(=O)n1nc(-c2ccccc2)cc1N` gave DAX1 StAR inh 0.8, hgDAF12 agonist 0.8, hcDAF-12 act 9.9*, SMARCA2 act 2.5, ssDAF-12 act -1.3, LXR ag -0.1 and hcDAF12 conf 2.0.
Screening O=C1N=c2ccc(Br)cc2=C1c1sc(=S)n(NS(=O)(=O)c2ccccc2)c1O returned DAX1 StAR inh 0.9, hgDAF12 agonist 0.8, hcDAF-12 act 6.6*, SMARCA2 act 0.4, ssDAF-12 act 0.1, LXR ag -0.2 and hcDAF12 conf 2.9.
Screening CCOc1ccc(-c2nc(CCl)cs2)cc1 returned DAX1 StAR inh 2.1, hgDAF12 agonist 12.7*, hcDAF-12 act 9.1*, SMARCA2 act 6.2, ssDAF-12 act -1.1, LXR ag 0.5 and hcDAF12 conf 2.8.
For O=C(CN1C(=O)S/C(=C\c2ccccc2)C1=O)NC1CCS(=O)(=O)C1 (stereo unspecified) the results were DAX1 StAR inh -2.1, hgDAF12 agonist -0.8, hcDAF-12 act -1.8, SMARCA2 act -2.4 and ssDAF-12 act -1.4.
Screening O=C(CSc1nnc(-c2ccccc2O)o1)N1CCOCC1 returned DAX1 StAR inh 1.5, hgDAF12 agonist 5.9, hcDAF-12 act 11.4*, SMARCA2 act 3.5, ssDAF-12 act 0.8, LXR ag 0.4 and hcDAF12 conf 2.1.
`Cn1cncc1C#Cc1c(C=O)n(C)c2ccccc12` gave DAX1 StAR inh 0.9, hgDAF12 agonist -3.0, hcDAF-12 act -1.6, SMARCA2 act 1.6 and ssDAF-12 act -1.1.
